Results published in the supplement of paper PMC6555819.

Key:
Assay in all cases: PBM binding z-score (relative to random genomic background probes); higher = stronger binding; sequences stand for … in GC…GCGATTGACAGCGTAGAATGAAGG
[1] = tested on: RARb homodimer (NR concentration 270 nM)
Summary of the method: (§1)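 Antibodies against each partner of ligand-free nuclear receptor dimers (one per run) detected binding on custom Agilent 4×180K protein-binding microarrays after 1 h incubation. The double-stranded probes had 34-nt variable regions carrying direct-repeat seeds, single-nucleotide variants, half-site ablations and random human genomic background sequences. Binding z-scores, from regression-normalized fluorescence, use the random background probes as reference.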

[2] = tested on: RARg:RXRa (NR concentration 270 nM, RXRa partner concentration 90 nM)
Summary of the method: as §1

[3] = tested on: RARg homodimer (NR concentration 270 nM)
Summary of the method: as §1

[4] = tested on: RXRa DBDmut IVT, anti-RXR (DBD mutation: RXRa K156A/R161A, NR concentration 90 nM)
Summary of the method: as §1

[5] = tested on: RXRa homodimer (NR concentration 180 nM)
Summary of the method: as §1

[6] = tested on: THRa:RXRa (NR concentration 90 nM, RXRa partner concentration 90 nM)
Summary of the method: as §1

[7] = tested on: THRa homodimer (NR concentration 90 nM)
Summary of the method: as §1

[8] = tested on: VDR homodimer (NR concentration 270 nM)
Summary of the method: as §1

| Sequence | PBM binding z-score [1] | PBM binding z-score [2] | PBM binding z-score [3] | PBM binding z-score [4] | PBM binding z-score [5] | PBM binding z-score [6] | PBM binding z-score [7] | PBM binding z-score [8] |
| --- | --- | --- | --- | --- | --- | --- | --- | --- |
| CCTGCTAGGTCACGGTCAGCTAATCTACAGTATG | 3.98 | 5.01 | 6.09 | 2.08 | 4.15 | 3.35 | 2.35 | 0.444 |
| TTACCAAGGTGAGCTGAGCTCGTTGATCCAACTC | -0.157 | -0.164 | -0.277 | -0.78 | 0.0974 | 1 | -0.222 | -0.959 |
| ATGTCTAGGTAAAGATAGTTCAGTGAATGCAAAT | 0.94 | 0.598 | 0.794 | -0.0644 | 0.151 | 0.506 | -0.0958 | 0.431 |
| CTACCAAGGTGAACAAGGGCGTTGATTACTATTC | 1.26 | 1 | 0.99 | 0.764 | 0.725 | 2.13 | 0.707 | 0.903 |
| GGAACGAGGGCAAGTTGATAGCAGAGTTTGATGG | 1.67 | 1.68 | 2.25 | 2.42 | 0.781 | 1.3 | 0.0645 | 1.9 |
| TCTTGTAGATCAACAGGTGGTTAAGAAAGATCGA | -0.322 | -0.241 | -0.25 | 0.571 | -0.126 | -0.453 | -0.243 | -0.227 |
| TCATATAGGTAGACAGGTGAAAGTCCGTAAGTTA | 0.985 | 0.378 | 0.361 | 1.68 | 0.907 | 0.763 | 0.486 | 0.286 |
| AGTCAAAGTTCATCTAGGTAACCTAAGATATGCT | 4.08 | 5.61 | 6.14 | 4.79 | 4.87 | 3.21 | 0.817 | 5.75 |
| TCAGACATGTGAAGGTAACTCAGGTACGCAGTCG | -0.326 | 0.309 | 0.138 | 1.17 | 0.749 | 0.981 | -0.032 | -0.167 |
| TCTAGTTGGTCACGGAGGTCACCCACGACGGGTA | 4.51 | 4.85 | 5.06 | 0.865 | 5.13 | 3.66 | 2.82 | 2.79 |
| CATACGGGGTCAGCTAGGCCAGAGTAGGGACGGC | 4 | 6.37 | 6.46 | 3.01 | 7.61 | 3.98 | 1.61 | 3.27 |
| CCTTACGGGTCAAGGTCATAGCACGGGTGGTACG | 4.87 | 6.23 | 6.45 | 2.02 | 7.01 | 4.18 | 3.42 | 3.71 |
| ATATGTAGGTTATCGGGTTATTCAGTTTGCGCAT | 1.48 | 1.3 | 1.01 | 1.14 | 1.6 | 1.78 | 1.58 | 2.11 |
| TGAATCAGGTTATAAGATCAGGGAACGTTGCAAA | -0.228 | 0.24 | 0.42 | -0.671 | 0.358 | 0.505 | -0.129 | 0.0493 |
| TGTCAAAGTTTAAAGGTAACGTAAGTATCCACAC | 1.36 | 2.26 | 1.75 | 1.11 | 2.1 | 1.99 | -0.137 | 0.446 |
| AGAATGAGGTAATACGTAGATCAGGGAAGAAAGT | -0.0706 | 0.35 | 0.314 | -0.0157 | 0.428 | 1.39 | 0.304 | -0.472 |
| GCAACGAGGGCAAGTTGATAGCAGAGTTTGATGG | 1.66 | 1.61 | 1.77 | 2.2 | 0.98 | 1.36 | 0.152 | 1.66 |
| GATACAGGGTCAGCTAGAGGCCAGTGTATGGAAA | 3.64 | 6.8 | 5.06 | 1.51 | 4.25 | 2.98 | 0.265 | 0.727 |
| CCTACTGGGCCAAAGGTCATTGGTTCCAATGCTC | 4.8 | 5.8 | 4.77 | 0.919 | 6.11 | 3.37 | 0.894 | 2.85 |
| TAGCTTAGGTCATTGGGCCAGTATAGTACGCATC | 3.1 | 4.29 | 4.56 | 2.23 | 3.26 | 3.37 | 2.15 | 1.36 |
| TCTGCTAGGTAAACGATGGTCAGCTAATCTGCTA | -0.48 | -0.193 | -0.441 | -0.148 | 0.132 | -0.11 | -1.01 | -0.963 |
| AGAATGAGGTTATTAATATCAGGGAATTGCGGTC | 0.652 | 1.03 | 0.749 | 1.73 | 1.62 | 2.05 | 0.737 | 1.2 |
| AGAATGAGGTTAAGATCAGTGAAACAGAATACAT | 0.841 | 2.07 | 1.34 | 0.64 | 2.31 | 2.31 | 0.766 | 0.283 |
| ATATGTAGGTTAAGGCTCATTCAGGTTGGTTCGC | 0.698 | 0.684 | 0.622 | 0.534 | 0.844 | 0.76 | 0.71 | 0.761 |
| AGAATGAGGTTACCAAACATCAGGGAAACGCTTG | 0.501 | 1.92 | 1.75 | 1.15 | 2.56 | 2.59 | 0.726 | 0.159 |
| GTACTAAGGTGAATAGGTCGTTGATGAGTAGGCG | 2.3 | 3.3 | 1.84 | 0.451 | 2.22 | 3.11 | 1.66 | 0.722 |
| TCATATAGGTAAATGTGAAAGTCGAACGATATGA | -0.396 | 0.293 | 0.464 | 0.849 | 0.579 | -0.0536 | -0.354 | 0.207 |
| ATTCCAAGGTGATCGTGAGGTCGTTGATACTAAC | 1.59 | 2.23 | 0.975 | 0.914 | 1.4 | 3.55 | 2.95 | 3.2 |
